Screening results: PubChem, National Center for Advancing Translational Sciences (NCATS)
Only some compounds are listed: those with a hit (about 12% of all), similar ones and a draw of the others.
SARS PLP yeast = blocks SARS-CoV papain-like protease in a yeast assay; 330,000 compounds, 0.19% hits; Potency, µM (top dose mostly 32.9 µM), most hits filed as activators; S. cerevisiae expressing SARS-CoV PLpro, growth rescue; calls by dose curve; also: nearly all actives have a fitted effect of over 55% in size
AmpC inh detg = inhibitors of E. coli AmpC beta-lactamase with detergent; 370,000 compounds, 0.041% hits; AID 485294; P00811; AmpC hydrolysis of nitrocefin, absorbance 480 nm, 0.01% Triton; Potency, µM (series often up to 114 µM), hits mostly inhibitors; also: nearly all actives have a fitted effect of over 25% in size
Target sequence (P00811 whole entry, looked up): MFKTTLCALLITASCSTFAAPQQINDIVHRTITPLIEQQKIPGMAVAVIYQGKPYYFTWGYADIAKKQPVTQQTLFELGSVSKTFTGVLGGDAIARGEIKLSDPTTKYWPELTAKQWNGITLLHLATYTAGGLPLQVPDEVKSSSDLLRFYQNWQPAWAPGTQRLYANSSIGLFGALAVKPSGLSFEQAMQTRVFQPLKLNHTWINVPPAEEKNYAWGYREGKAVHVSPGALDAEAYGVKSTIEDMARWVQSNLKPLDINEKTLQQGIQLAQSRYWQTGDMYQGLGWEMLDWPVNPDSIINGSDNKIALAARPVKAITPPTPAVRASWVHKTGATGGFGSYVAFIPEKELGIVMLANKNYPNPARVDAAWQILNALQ
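20 mM phosphate pH 7.0 + 0.01% (detergent screen) or 0.0001% Triton X-100; 5.3 nM AmpC reagent; cpd preinc 15 min RT; nitrocefin (800 uM stock) to start; A480 q20 s × 4 min; Activity was normalised to no-enzyme and no-compound control wells.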
AmpC no deterg = blocks E. coli AmpC beta-lactamase in detergent-free assay | P00811 | Potency, µM (top dose mostly 57.1 µM), hits mostly inhibitors | AmpC nitrocefin hydrolysis, absorbance 480 nm, 0.0001% Triton | 330,000 compounds, 0.52% hits; also: nearly all actives have a fitted effect of over 20% in size
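20 mM phosphate pH 7.0 + 0.01% (detergent screen) or 0.0001% Triton X-100; 5.3 nM AmpC reagent; cpd preinc 15 min RT; nitrocefin (800 uM stock) to start; A480 q20 s × 4 min; Activity was normalised to no-enzyme and no-compound control wells.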
Pf growth 48h = P. falciparum growth inhibition at 48 hours (one generation); P. falciparum luciferase growth in erythrocytes, 48 h; AID 504832; 310,000 compounds, 5.9% hits; Potency, µM (highest dose often 28.7 µM), actives largely listed as inhibitors
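Luminescence readout; reporter = integrated firefly luciferase in P. falciparum. RBC culture at 2% hematocrit, 0.1% parasitemia final, 37 C/5% CO2; decreased signal taken as growth inhibition.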
Sm TGR block = inhibitors of Schistosoma mansoni thioredoxin glutathione reductase. Q962Y6. purified TGR, DTNB reduction, TNB absorbance 405 nm. Potency, µM (highest dose often 114 µM), actives largely listed as inhibitors. 360,000 compounds, 3% hits; also: nearly all actives have a fitted effect of over 60% in size
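Kinetic colorimetric format: TGR-catalysed, NADPH-driven DTNB reduction monitored via TNB absorbance. Enzyme dispensed at 20 nM; compound exposure 15 min at room temperature before reaction start.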
Pf growth 96h = inhibits malaria parasite growth, 96 h. Potency, µM (series often up to 28.7 µM), actives largely listed as inhibitors. P. falciparum luciferase reporter growth, 96 h. AID 504834. 320,000 compounds, 6.9% hits
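Cell-based qHTS: luciferase-tagged P. falciparum in erythrocytes (2% hematocrit, 0.05% parasitemia final) incubated with compounds for 96 hours, 37 C, 5% CO2; luciferase detection reagent then added and luminescence measured.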
Each line names hits and unclear results; the compound was inactive in the other large screens. Unless noted, calls follow the shape of the dose curve; as a rule, active = well fitted curve in the direction sought with a large enough effect; inconclusive = small, poorly fitted or top-dose-only effect, or another doubt; inactive = no such curve, though single readings can be large; an effect the other way counts as inactive or inconclusive.

O=C1CC(C(=O)O)(c2ccccc2)c2cccc(F)c21 (stereo unspecified)	none
CC(=O)c1cccc(NC(=O)C(C)OC(=O)c2cccc(S(=O)(=O)N3CCN(C)CC3)c2)c1 (stereo unspecified)	AmpC inh detg inconclusive, Pf growth 48h inconclusive, Sm TGR block 50µM, Pf growth 96h inconclusive
COc1ccc(Nc2cc(O)c3ncccc3c2)cc1	AmpC inh detg inconclusive, Pf growth 48h 0.465µM, Pf growth 96h 0.415µM
CN1C(=O)[C@H](Cc2ccc([N+](=O)[O-])cc2)NC1=S	none
O=C(NCc1ccccc1)N1CCN(c2ccccc2)CC1	Pf growth 96h inconclusive
Cc1ccccc1C(=O)Nc1nnc(S(=O)(=O)N(C)Cc2ccco2)s1	Sm TGR block 3.2µM, Pf growth 96h inconclusive
CSc1nsc(/C=C/Nc2cccc(Cl)c2)c1C#N	AmpC inh detg inconclusive, Pf growth 48h inconclusive, Pf growth 96h inconclusive (no result: SARS PLP yeast, AmpC no deterg)
COc1cc(C(=O)O/N=C2\C=CC(=O)C(C)=C2)cc(OC)c1OC	Pf growth 48h inconclusive, Sm TGR block 3.2µM, Pf growth 96h inconclusive
O=c1c2cc(F)ccc2sn1-c1ccc(F)cc1	Pf growth 48h 4.1µM
Cc1c(C(=O)NCc2ccc3c(c2)OCO3)oc2ccc(S(=O)(=O)N3CCCCCC3)cc12	Pf growth 48h 13µM, Pf growth 96h inconclusive (no result: SARS PLP yeast, AmpC no deterg)
Cc1ccc(NC(=O)CCSc2nc(-c3ccco3)cc(C(F)(F)F)n2)cc1F	none (no result: SARS PLP yeast, AmpC no deterg, Pf growth 48h, Pf growth 96h)
S=C1NCCc2ccc(Cl)cc2C1c1ccccc1Cl (stereo unspecified)	Pf growth 48h 12µM, Pf growth 96h inconclusive
CCCCCCC(c1c(C)n(C)n(-c2ccccc2)c1=O)c1c(C)n(C)n(-c2ccccc2)c1=O	AmpC inh detg inconclusive, Pf growth 48h 13.1µM
O=C1C=C(Nc2ccc(O)cc2)C(=O)c2ccccc21	AmpC inh detg inconclusive, Sm TGR block inconclusive
CCn1cc(C(=O)O)c(=O)c2cc(F)c(N3CCN(C(=S)NC(=O)c4cccc(C)c4)CC3)cc21	Pf growth 48h inconclusive
C[C@@]12CC[C@H]3[C@@H](CCC4=CC(=O)CC[C@]43C)[C@H]1CC[C@H]2C(=O)CO	Pf growth 96h inconclusive (no result: SARS PLP yeast, AmpC inh detg, AmpC no deterg, Sm TGR block)
Cc1cccc(COCC(Cc2ccccc2)N2CCN(C(=O)c3ccc(C(F)(F)F)cc3)CCC2=O)c1 (stereo unspecified)	AmpC inh detg inconclusive, Pf growth 48h inconclusive, Pf growth 96h inconclusive
CCOC(=O)c1c(C)sc(Sc2ccc(Cl)cc2[N+](=O)[O-])c1OC	Pf growth 48h 3.7µM (no result: Pf growth 96h)
CCOc1ccc2nc(SCC(=O)N(CC(C)C)c3c(N)n(Cc4ccccc4)c(=O)[nH]c3=O)[nH]c2c1	AmpC inh detg inconclusive, Pf growth 48h inconclusive, Pf growth 96h 12µM
Cc1ccc(CNC(=O)c2oc3ccc(S(=O)(=O)N4CCCC(C)C4)cc3c2C)cc1 (stereo unspecified)	none (no result: SARS PLP yeast, AmpC no deterg, Pf growth 48h, Pf growth 96h)
N#CC(C#N)=Cc1cc(O)c(O)c(O)c1	Pf growth 48h 7.6µM, Pf growth 96h 11µM (no result: SARS PLP yeast, AmpC inh detg, AmpC no deterg, Sm TGR block)
CCS(=O)(=O)N1CCN(c2ccc(C(=O)NC3C4CC5CC(C4)CC3C5)cc2[N+](=O)[O-])CC1 (stereo unspecified)	Pf growth 48h 11.7µM, Pf growth 96h inconclusive
COc1ccccc1OCCSc1nc(C)c(Cc2ccccc2)c(=O)[nH]1	none
CC(C)C[C@H](NC(=O)[C@@H]1Cc2c([nH]c3ccccc23)C2c3ccccc3C(=O)N21)C(=O)N1CCC[C@@H]1C(=O)O (stereo partly specified)	AmpC inh detg inconclusive, Pf growth 48h inconclusive, Pf growth 96h inconclusive
Cc1ccc(-n2cc(CCCCCCCCC(=O)O)nn2)cc1	AmpC inh detg inconclusive, Pf growth 96h 5.86µM
CC1CN(C)C(C)C/C1=N\Oc1ccc([N+](=O)[O-])cc1 (stereo unspecified)	Pf growth 96h 1.04µM
Cc1cc(C)c(S(=O)(=O)N2CCN(c3ccc([N+](=O)[O-])c(-n4nc(C)cc4C)c3)CC2)c(C)c1	Pf growth 48h 4.15µM, Pf growth 96h 1.31µM
O=C(COC(=O)c1ccccc1Nc1cccc(C(F)(F)F)c1)NCc1ccco1	none
O=C(Nc1nc(-c2ccc(S(=O)(=O)N3CCCCCC3)cc2)cs1)c1ccccc1	none (no result: Pf growth 48h)
COc1ccccc1NC(=O)CSc1nnc(CC(=O)Nc2ccccc2F)n1C	none
Nc1c(N(CCC2=CCCCC2)C(=O)CCCOc2ccccc2)c(=O)[nH]c(=O)n1Cc1ccccc1	AmpC inh detg inconclusive, AmpC no deterg 14µM
